High-throughput results as filed in PubChem.
Sampled rows, rich in hits. Any-hit rate of the full collection: about 4.1%.
AmpC inh detg = inhibitors of E. coli AmpC beta-lactamase with detergent | P00811 | AmpC hydrolysis of nitrocefin, absorbance 480 nm, 0.01% Triton | Potency, µM (top dose mostly 114 µM), for inactives: top-dose activity change, negative = inhibition, most hits filed as inhibitors | hit rate 0.041% among 370,000 | AID 485294;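 also: 0% = no-compound wells and -100% = no-enzyme wells; nearly all actives have a fitted effect of over 25% in size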
Target sequence (P00811 whole entry, looked up): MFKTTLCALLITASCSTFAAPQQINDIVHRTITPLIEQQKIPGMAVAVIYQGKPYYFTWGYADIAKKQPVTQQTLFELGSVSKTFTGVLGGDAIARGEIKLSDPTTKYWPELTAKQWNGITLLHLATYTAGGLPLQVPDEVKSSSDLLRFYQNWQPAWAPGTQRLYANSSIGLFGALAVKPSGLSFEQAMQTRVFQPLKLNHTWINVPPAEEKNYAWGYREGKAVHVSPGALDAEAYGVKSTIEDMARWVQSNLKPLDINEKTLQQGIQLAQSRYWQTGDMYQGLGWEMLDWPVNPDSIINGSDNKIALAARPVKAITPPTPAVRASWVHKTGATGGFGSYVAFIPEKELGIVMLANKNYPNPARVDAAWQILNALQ
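AmpC (5.3 nM in the dispensed reagent) in 20 mM phosphate pH 7.0 with 0.01% (detergent screen) or 0.0001% Triton X-100 was preincubated with compounds for 15 min at room temperature. Nitrocefin was then added from an 800 uM solution, and hydrolysis was followed at 480 nm.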
AMA1 RON2 block = inhibitors of Plasmodium falciparum AMA1-RON2 interaction; hit rate 0.2% among 360,000; AlphaScreen AMA1-biotinylated RON2 peptide binding; Potency, µM (highest dose often 58.2 µM), for inactives: top-dose activity change, negative = inhibition, hits mostly inhibitors;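 also: 0% = vehicle wells and -100% = peptide control; nearly all actives have a fitted effect of over 45% in size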
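AMA1 (3D7) with his tag at 25 nM final met compounds first, then biotinylated RON2 peptide at 25 nM; detection used donor plus acceptor beads, 10 µg/mL apiece, read by AlphaScreen after 30 min at room temperature.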
Sm TGR block = inhibitors of Schistosoma mansoni thioredoxin glutathione reductase | hit rate 3% among 360,000 | Q962Y6 | Potency, µM (doses to about 114 µM), for the others: at the highest dose activity change, negative = inhibition, hits mostly inhibitors | AID 485364 | purified TGR, DTNB reduction, TNB absorbance 405 nm; also: nearly all actives have a fitted effect of over 60% in size
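Kinetic colorimetric format: TGR-catalysed, NADPH-driven DTNB reduction monitored via TNB absorbance. Enzyme dispensed at 20 nM; compound exposure 15 min at room temperature before reaction start.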
AmpC no deterg = AmpC beta-lactamase inhibition without detergent; Potency, µM (doses to about 57.1 µM), without a hit: top-dose activity change, negative = inhibition, hits mostly inhibitors; hit rate 0.52% among 330,000; P00811; AmpC nitrocefin hydrolysis, absorbance 480 nm, 0.0001% Triton; AID 485341;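 also: plate controls were no compound for no effect and no enzyme for full effect; nearly all actives have a fitted effect of over 20% in size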
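20 mM phosphate pH 7.0 + 0.01% (detergent screen) or 0.0001% Triton X-100; 5.3 nM AmpC reagent; cpd preinc 15 min RT; nitrocefin (800 uM stock) to start; A480 q20 s × 4 min; Activity was normalised to no-enzyme and no-compound control wells.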
FMDV inh = antivirals against foot and mouth disease virus; AID 1159524; hit rate 1.2% among 410,000; FMDV antiviral cell-based qHTS; Potency, µM (highest dose often 57.9 µM), without a hit: at the highest dose activity change, negative = inhibition, most hits filed as inhibitors; calls by dose curve; tested in HEK293T cells; also: read-out not given here; nearly all actives have a fitted effect of over 45% in size
Starred values were filed as active, the others as inactive; u = inconclusive; x = no result given; [ ] = remark or other dose. Unless noted, calls follow the shape of the dose curve; as a rule, active = well fitted curve in the direction sought with a large enough effect; inconclusive = small, poorly fitted or top-dose-only effect, or another doubt; inactive = no such curve, though single readings can be large; an effect the other way counts as inactive or inconclusive. Unless noted, % is scaled to controls: 0 for no effect and ±100 for the full control effect; potency is read from the fitted curve at half-maximal effect.

SMILES	AmpC inh detg	AMA1 RON2 block	Sm TGR block	AmpC no deterg	FMDV inh
O=C(CC(C(=O)O)c1ccc(F)cc1)c1ccc(Cl)cc1 (stereo not drawn)	-6%	-4%	-8%	-9%	-8%
COc1ccc(CNc2ncc(-c3ccc(F)cc3)n2C)cc1OC	-11%	u	-10%	-12%	-11%
Cc1nn(-c2ccccc2)c2nc(C(Cl)(Cl)Cl)[nH]c(=O)c12	0%	13%	13µM*	-37%	u
COc1ccc(Cl)cc1NC(=O)c1c(NCc2ccc(C)o2)sc2c1CCC(C)C2 (stereo not drawn)	-2%	x	u	x	-2%
Cc1nc2cc(NC(=O)[C@@H]3C[C@@H](Sc4ccccn4)CN3Cc3cccc(Cl)c3)ccc2s1	x	x	x	x	5%
COc1ccc(-n2nc(C(=O)NCCc3ccc(OC)c(OC)c3)c3c4ccccc4n(C)c3c2=O)cc1Cl	2%	x	13%	x	u
CC(C)C[C@H]1CNC(=S)N1C[C@H]1CCCN1C[C@H](Cc1ccc(O)cc1)N1C[C@H](CC(C)C)N(CC2CCCCCC2)C1=S	x	10%	x	x	-23%
CCCc1nc(N)sc1C(=O)OCC	3%	1%	6%	-3%	-16%
COc1cccc(C2(CC(=O)N3CCC(c4nc5ccc(F)cc5[nH]4)CC3)CC(=O)N(C)C2=O)c1 (stereo not drawn)	x	x	x	x	9%
CC(C)CC(=O)NC(=S)Nc1ccccc1F	-9%	-17%	u	x	24%
CCCCNc1c(-c2ccc(OC)c(SC3CCCCC3)c2)nc2cc(C)ccn12	6%	28%	3%	54%	25µM*
Cc1ccc(NC(=O)N2CCC(n3c(C)nc4cccnc43)CC2)c(Cl)c1	0%	x	-1%	x	-15%
CCn1nnnc1SCC(=O)NCc1ccco1	-10%	1%	25µM*	-13%	4%
COc1ccc(Cl)cc1NC(=O)C1CCN(S(=O)(=O)c2ccc3c(c2)CC(C)N3C(C)=O)CC1 (stereo not drawn)	14%	x	-1%	x	u
Cc1c(C)n(C)c2ccc(C(=O)NCCc3ccc(Cl)cc3)cc12	4%	x	-2%	x	-2%
Cc1cc2cc(CCNC(=O)c3ccc(Br)o3)c(=O)[nH]c2cc1C	2%	-10%	35µM*	-2%	-20%
O=C(c1ccccc1)N1CCN(C(=O)c2nn3c(C(F)(F)F)cc(-c4ccco4)nc3c2Br)CC1	-2%	-6%	40µM*	34%	-4%
O=C(Nc1cccc(NC(=O)c2cccs2)c1)c1ccc2c(c1)OCO2	u	7%	7%	10µM*	29%
CCN1CCN(C(=O)c2cc(-c3ccco3)nc3ccccc23)CC1	5%	-6%	28µM*	3%	-8%
O=C(Nc1cccc(-c2nc3cccnc3s2)c1)c1cccc(Br)c1	19%	x	-33%	x	-13%
Cc1ccc(-c2nc(-c3ccccn3)no2)cc1	-2%	22%	5%	-8%	2.8µM*
O=C(O)c1ccc(NC2=C(n3nnc4ccccc43)C(=O)c3ccccc3C2=O)cc1	-2%	4%	7.1µM*	-21%	0%
Cc1ccc(NC(=O)c2ccc3c(c2)OCCO3)cc1C	10%	-5%	2%	-23%	13µM*
CCOc1ccc(C(=O)c2cn(CC(=O)Nc3ccc4c(c3)OCCO4)c3ccc(OC)cc3c2=O)cc1	8%	x	14%	x	-7%
O=C(CN1CCCN(S(=O)(=O)c2ccc(Br)cc2)CC1)Nc1cccc(C(F)(F)F)c1	2%	x	35µM*	x	-30%
SMILES	AmpC inh detg	AMA1 RON2 block	Sm TGR block	AmpC no deterg	FMDV inh
CC1=NN(c2ccccc2)C(=O)C1/C=C1/C(=O)NC(=O)N(c2cccc(C)c2)C1=O (stereo not drawn)	-9%	x	0%	-32%	x
CC(C)c1ccc(C2Sc3ccccc3NC3=C2C(=O)c2ccccc23)cc1 (stereo not drawn)	7%	x	1%	x	7.9µM*
O=C(Nc1cccc(Cl)c1Cl)c1cc2nc(-c3ccc(Cl)cc3)cc(C(F)(F)F)n2n1	-1%	x	-1%	x	-9%
CCOC(=O)c1ccc(NC(=O)N2CC3CCCN3c3ccccc32)cc1 (stereo not drawn)	1%	x	-4%	x	u
Cc1ccc(NC(=O)CSc2nnc(-c3cnccn3)n2Cc2ccco2)cc1	3%	8%	45µM*	10%	22%
CCOc1ccc(OCC)c(NC(=O)c2cc(S(=O)(=O)N3CCCC3)cn2C)c1	27%	x	-5%	x	34%
CCc1nc(SCC(=O)NCc2ccc(F)cc2)c2c(=O)n(C)c(=O)n(C)c2n1	u	-4%	-1%	2.5µM*	-19%
COc1ccc(-n2nnc3c(SC(C(C)=O)C(=O)N(C)C)ncnc32)cc1 (stereo not drawn)	-3%	17%	-28%	-20%	32µM*
COc1cccc(/C=N/n2c(N)c(S(=O)(=O)c3cccs3)c3nc4ccccc4nc32)c1	6%	-8%	10%	-16%	19%
COC(=O)C1C(=O)C(C(=O)/C=C/c2ccco2)C(=O)CC1(C)C (stereo not drawn)	x	x	x	x	-13%
Cc1ccc(OCCN2CCN(C)CC2)c([N+](=O)[O-])c1	u	25µM*	0%	-15%	11%
O=S(=O)(c1ccccc1)c1nc(-c2ccco2)oc1NCc1ccccc1	u	-10%	35µM*	-40%	19%
Cc1ccc(NC(=O)Cn2cc3c(n2)CCCC3)c(C)c1	18%	x	-1%	x	-1%
CC(C)NC(=O)c1nn2c(C(F)(F)F)cc(-c3ccco3)nc2c1Cl	-2%	42%	u	-12%	-8%
Cc1ccc(CNC(=O)CCS(=O)(=O)c2cccc3nonc23)cc1	-1%	5%	25µM*	-19%	2%
COc1cc(C(c2nnnn2C(C)(C)C)N2CCN(c3nc4ccccc4s3)CC2)ccc1O (stereo not drawn)	u	-4%	0.35µM*	120%	-21%
CSC(SC)=C(C#N)C(=O)c1ccccc1	0%	-1%	11µM*	-20%	16µM*
CCCCC/C=C\C\C=C/C=C/C=C/[C@@H](SC[C@H](NC(=O)CC[C@H](N)C(=O)O)C(=O)NCC(=O)O)[C@@H](O)CCCC(=O)O	x	x	x	x	-7%[0.463 µM]
Cc1sc2nc(CN3CCCCC3)nc(Nc3ccc4c(c3)OCCO4)c2c1C	4%	-3%	4%	1%	-9%
O=C(Nc1ccc(Oc2ccccc2)nc1)C1CCCCN1Cc1ccc(O)cc1 (stereo not drawn)	1%	x	32µM*	-1%	x
CCN(CC)S(=O)(=O)c1cc(-c2nnc(Nc3ccc(OC)c(C(N)=O)c3)c3ccccc23)ccc1C	8%	x	4%	x	u
CCOc1ccc(N(CC(=O)Nc2cccc(OC)c2)S(=O)(=O)c2c(C)noc2C)cc1	u	-4%	7%	18µM*	u
